Results taken from PubChem BioAssay AID1347418 (Sanford-Burnham Center for Chemical Genomics, 2020).
Where “and” joins values, the source holds several entries; their conditions need not be identical. Equal values may be shown once. About 750 (58%) of roughly 1,300 compounds were called active. The list shows a part of the results. Values without a mark were called inactive.

These compounds were tested against Sulfhydryl oxidase 1 (Homo sapiens) (UniProt O00391) (assay: inhibition of human sulfhydryl oxidase QSOX1 – biochemical, ROS-Glo H2O2 luminescence, HTS, primary screen (AID 1347418)). Conditions: recombinant QSOX1, ROS-Glo H2O2 luminescence; at 12.5 µM; stronger effect = higher value; active = any value above zero.
Sulfhydryl oxidase 1 (Homo sapiens), sequence (O00391 whole entry, looked up): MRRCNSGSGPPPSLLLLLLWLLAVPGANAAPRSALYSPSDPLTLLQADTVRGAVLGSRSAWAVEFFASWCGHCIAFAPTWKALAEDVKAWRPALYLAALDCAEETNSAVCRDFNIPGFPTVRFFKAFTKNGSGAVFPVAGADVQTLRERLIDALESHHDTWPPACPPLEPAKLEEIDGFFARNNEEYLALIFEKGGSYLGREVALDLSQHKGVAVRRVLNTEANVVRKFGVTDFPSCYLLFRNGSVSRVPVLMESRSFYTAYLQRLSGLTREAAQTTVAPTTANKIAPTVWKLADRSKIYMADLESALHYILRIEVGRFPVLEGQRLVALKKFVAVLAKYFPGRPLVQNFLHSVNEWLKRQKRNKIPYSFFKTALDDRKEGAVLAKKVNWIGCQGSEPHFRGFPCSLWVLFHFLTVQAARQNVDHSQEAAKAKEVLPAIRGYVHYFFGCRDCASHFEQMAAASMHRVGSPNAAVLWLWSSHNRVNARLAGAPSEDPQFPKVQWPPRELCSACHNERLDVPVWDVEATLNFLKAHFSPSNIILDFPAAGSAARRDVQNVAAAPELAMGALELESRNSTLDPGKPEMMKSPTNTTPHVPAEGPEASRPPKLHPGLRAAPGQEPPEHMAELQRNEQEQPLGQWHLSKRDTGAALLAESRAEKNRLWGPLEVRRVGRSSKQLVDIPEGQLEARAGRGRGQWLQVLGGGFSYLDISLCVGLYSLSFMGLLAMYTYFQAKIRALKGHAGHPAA
For `Cn1c(=O)c2[nH]c(-c3ccc(S(=O)(=O)O)cc3)nc2n(C)c1=O`, the inhibition was -2.4%.
Work on `NC1C=CC=C(C(=O)O)C1` (centres undefined) yielded an inhibition of -2.2%.
With `CCCCNc1c(C(=O)OCC)c(C)nc2c1cnn2CC` the inhibition was 3.5% (active).
`Nc1ncnc2c1nc(Sc1ccc(Cl)cc1)n2C1OC2COP(=O)(O)O[C@@H]2[C@@H]1O` (some centres undefined) was tested, and the inhibition was 1.8% (active).
`c1ccc2c(c1)CCCC2C1=NCCN1` (centres undefined) showed an inhibition of -3.7%.
In the case of `N[C@@H](CS(=O)O)C(=O)O`, the inhibition is reported as -2.6%.
For `NCC(O)C1CCCCCCC1` (centres undefined), the inhibition was 11.2% (active).
`C[C@@H]1C(=O)NC2=Nc3cccc(Cl)c3CN21` gave an inhibition of -4.6%.
For `NCCS(=O)O`, the inhibition was -0.7%.
In the case of `NC1CCN(c2cccc(Cl)n2)CC1`, the inhibition is reported as -5.8%.
`COC(=O)C(C)(N)Cc1ccc(O)cc1` (centres undefined) showed an inhibition of -0.8%.
With `NCCSSCCN` the inhibition was 10.5% (active).
`CSc1ccc2c(c1)C(N1CCN(C)CC1)Cc1ccccc1S2` (centres undefined) showed an inhibition of -0.9%.
Compound `O=C(O)CCCC[C@@H]1CCSS1` has an inhibition of -2.4%.
`CCO/C([O-])=N/c1c[n+](N2CCOCC2)no1` showed an inhibition of -1.5%.
In the case of `CC(C)(CO)Cc1cc(C(C)(C)C)c(O)c(C(C)(C)C)c1`, the inhibition is reported as 4.9% (active).
In the case of `OC[C@H]1O[C@@H](n2cnc3cncnc32)[C@H](O)[C@@H]1O`, the inhibition is reported as 4.9% (active).
With `C1COC(NC(C2CC2)C2CC2)=N1` the inhibition was 0.6% (active).
For `N#C/C(=C\c1ccc(O)c(O)c1)C(=O)Nc1ccccc1`, the inhibition was 26.5% (active).
For `CC(C)NCC(O)c1ccc(O)c(O)c1` (centres undefined), the inhibition was 4.8% (active) and 11.3% (active).
In the case of `C=CC[C@H](N)C(=O)O`, the inhibition is reported as 4.9% (active).
With `CC1=C(/C=C/C(C)=C/C=C/C(C)=C/C(=O)O)C(C)(C)CCC1` the inhibition was 2.4% (active).
With `COCCOC(=O)C1=C(C)NC(C)=C(C(=O)OC/C=C/c2ccccc2)C1c1cccc([N+](=O)[O-])c1` (centres undefined) the inhibition was 5.1% (active).
In the case of `Nc1ncnc2n[nH]c(Nc3ccc(F)cc3)c12`, the inhibition is reported as 19.7% (active).
In the case of `NC(=O)c1ncn([C@@H]2O[C@H](CO)[C@@H](O)[C@H]2O)n1`, the inhibition is reported as -3.1%.
`O=C(O)CCC/C=C\C[C@@H]1[C@@H](/C=C/[C@H](O)C2Cc3ccccc3C2)[C@@H](F)C[C@@H]1O` was tested, and the inhibition was 7.1% (active).
For `CC(C)Cn1c(=O)n(C)c(=O)c2[nH]cnc21`, the inhibition was 1.8% (active).
With `CN1Cc2sccc2C(c2ccc(O)c(O)c2)C1` (centres undefined) the inhibition was 23.4% (active).
`CC(=O)O[C@H]1C(=O)[C@@]2(C)C([C@H](OC(=O)c3ccccc3)[C@]3(O)C[C@H](OC(=O)[C@H](O)[C@@H](NC(=O)c4ccccc4)c4ccccc4)C(C)=C1C3(C)C)[C@]1(OC(C)=O)CO[C@@H]1C[C@@H]2O` (some centres undefined) was tested, and the inhibition was 1.7% (active).
`Cc1nc2n(c(=O)c1CCN1CCC(c3noc4cc(F)ccc34)CC1)CCCC2O` (centres undefined) was tested, and the inhibition was 1.5% (active).
Work on `C[N+](C)(C)CCOP(=O)(O)OP(=O)([O-])OC[C@H]1O[C@@H](n2ccc(N)nc2=O)C(O)[C@H]1O` (some centres undefined) yielded an inhibition of -0.3%.
In the case of `C1CCC(N=C(NC23CC4CC(CC(C4)C2)C3)N2CCOCC2)CC1`, the inhibition is reported as -2.2%.
In the case of `O=C1NC(=O)C(c2ccccc2[N+](=O)[O-])=C1Nc1ccc(O)c(Cl)c1`, the inhibition is reported as 35.4% (active).
`CN(C)CCOC(C)(c1ccccc1)c1ccccn1` (centres undefined) showed an inhibition of -2.5%.
With `Nc1ccc2c3c(cccc13)C(=O)NC2=O` the inhibition was 7.4% (active).
`Cc1nc2c(OCc3ccccc3)cccn2c1CC#N` gave an inhibition of -7.9%.
`N[C@@H](Cc1ccc(O)c(I)c1)C(=O)O` showed an inhibition of -5.7%.
In the case of `CC(C)C[C@H](NC(=O)[C@H](O)[C@H](N)Cc1ccccc1)C(=O)O`, the inhibition is reported as 9.6% (active).
`O=[N+]([O-])c1ccc(-c2nc(-c3ccc(F)cc3)c(-c3ccncc3)[nH]2)cc1` was tested, and the inhibition was 6.9% (active).
With `NCCCCCC(=O)O` the inhibition was 5% (active).
`Cc1ccc(S(=O)(=O)/C=C/C#N)cc1` was tested, and the inhibition was 0.7% (active).
With `N[C@@H](CCCC(=O)O)C(=O)O` the inhibition was 6.7% (active).
In the case of `COc1cc(SC)ccc1C(=O)N1CCC(Cc2ccccc2)CC1`, the inhibition is reported as 1.4% (active).
For `C[C@](N)(Cc1ccc(O)cc1)C(=O)O`, the inhibition was -2.7%.
With `CC(=O)N[C@H](C(=O)O)C(C)(C)SN=O` the inhibition was -3.3%.
`CC1(C)CCC(NC(=O)[C@@H](N)CCC(=O)O)CC1` showed an inhibition of -1.9%.
For `O=C(OCCN1CCOCC1)C1(c2ccccc2)CCCCC1`, the inhibition was 2.5% (active).
With `N#Cc1cc2nc(O)c(O)nc2cc1[N+](=O)[O-]` the inhibition was 0.9% (active).
For `NCCCCNCCCN`, the inhibition was 1.5% (active).
`CN1CCc2cc(NC(=O)Nc3cccnc3)ccc21` was tested, and the inhibition was 7.1% (active).
For `O=C1c2ccccc2-c2n[nH]c3cccc1c23`, the inhibition was 12.7% (active).
`O=[N+]([O-])c1cccc2c(Br)[nH]nc12` was tested, and the inhibition was 5.3% (active).
Work on `CCCCNC(=O)NS(=O)(=O)c1ccc(C)cc1` yielded an inhibition of -6.3%.
`C[C@H](Cc1ccccc1)Nc1ncnc2c1ncn2[C@@H]1O[C@H](CO)[C@H](O)C1O` (some centres undefined) was tested, and the inhibition was 1.4% (active).
With `C[C@@]1(C2CCCC2)Cc2cc(OCC(=O)O)c(Cl)c(Cl)c2C1=O` the inhibition was -4.6%.
`Cc1cccc(C#Cc2ccccc2)n1` was tested, and the inhibition was 2.9% (active).
`NC(=O)c1cn(Cc2c(F)cccc2F)nn1` was tested, and the inhibition was 1.3% (active).
`C=C[C@H]1CN2CC[C@@H]1C[C@H]2[C@@H](O)c1ccnc2ccc(OC)cc12` gave an inhibition of -3%.
Compound `Nc1nc(OCC2CCCCC2)c2[nH]cnc2n1` has an inhibition of 0%.
In the case of `CC#CCOC(=O)c1c(C)nc2sc3c(c2c1N)CCC(O)C3` (centres undefined), the inhibition is reported as 1.6% (active).
In the case of `COc1cc(C(O)C(=O)O)ccc1O` (centres undefined), the inhibition is reported as 1.1% (active).
For `CCOC(=O)N1CCN(/[N+]([O-])=N/Oc2ccc([N+](=O)[O-])cc2[N+](=O)[O-])CC1`, the inhibition was -34%.
Work on `O=C(O)C1CCNCC1` yielded an inhibition of -2.2%.
`NCCCCN` was tested, and the inhibition was -2.1%.
`CN(C)CCC=C1c2ccccc2C=Cc2ccccc21` was tested, and the inhibition was 1% (active).
In the case of `CCCCOC(=O)NS(=O)(=O)c1sc(CC(C)C)cc1-c1ccc(Cn2c(CC)nc3c(C)cc(C)nc32)cc1`, the inhibition is reported as 2.7% (active).
For `CCN(CC)C(=O)c1ccc(O)c(OC)c1`, the inhibition was 6.8% (active).
`O=C(CCCN1CCC(O)(c2ccc(Cl)cc2)CC1)c1ccc(F)cc1` showed an inhibition of -4%.
For `CS(=O)(=O)Nc1ccc([N+](=O)[O-])cc1Oc1ccccc1`, the inhibition was -0.8%.
In the case of `NC[C@H](O)c1ccc(O)c(O)c1`, the inhibition is reported as 9.5% (active).
With `CC(C)NC[C@H](O)COc1ccc(CC(N)=O)cc1` the inhibition was 5.2% (active).
`O=C(c1ccccc1)c1ccc2n1CCC2C(=O)O` (centres undefined) gave an inhibition of -5%.
For `CC(=O)/C=C1\C(=O)N(C)c2ccccc21`, the inhibition was 7.8% (active).
`CCC(=O)N1CCN(C(=O)c2ccccc2)CC1` gave an inhibition of -5.7%.
With `CC(C)N(CCC(=O)c1ccc2ccccc2c1)Cc1ccccc1` the inhibition was -1.7%.
For `CN1CCC[C@H]1c1cccnc1`, the inhibition was -0.6%.
`O=c1[nH]c(=S)[nH]c(-c2ccccc2)c1Cc1c(O)ccc2ccccc12` was tested, and the inhibition was 9% (active).
With `CN1CCC(=C2c3ccccc3C=Cc3ccccc32)CC1` the inhibition was 2.2% (active).
With `CO/N=C(\C(=O)N[C@@H]1C(=O)N2C(C(=O)O)=C(COC(C)=O)CS[C@H]12)c1csc(N)n1` the inhibition was -6.9%.
Compound `[Li+]` has an inhibition of 0%.
`O=c1[nH]cc(F)c(=O)[nH]1` was tested, and the inhibition was 0.8% (active).
In the case of `CC(C(=O)O)c1ccc(CC2CCCC2=O)cc1` (centres undefined), the inhibition is reported as 0.1% (active).
Compound `CCN(CC)CCNC(=O)c1ccc(NS(C)(=O)=O)cc1` has an inhibition of -0.3%.
Work on `C#CCN(C)CCCOc1ccc(Cl)cc1Cl` yielded an inhibition of -1.5%.
`Brc1c(Br)c(Br)c2[nH]cnc2c1Br` was tested, and the inhibition was 3.9% (active).
`N=S(=O)([O-])Cc1noc2c1C=C[C+]=C2` showed an inhibition of -4.8%.
`COc1ccccc1N1CCN(CCN(C(=O)C2CCCCC2)c2ccccn2)CC1` was tested, and the inhibition was 9.7% (active).
Compound `NC(CCCP(=O)(O)O)C(=O)O` (centres undefined) has an inhibition of 0%.
`CCNc1nc2c(ncn2[C@H]2C[C@H](O)[C@@H](CO)O2)c(=O)[nH]1` gave an inhibition of -0.7%.
`N=C(N)c1ccccc1` showed an inhibition of -3.7%.
`CC1(C)CCC=[N+]1[O-]` was tested, and the inhibition was -1.5%.
With `COC(=O)[C@H]1[C@H]2C[C@@H]3c4[nH]c5cc(OC)ccc5c4CCN3C[C@H]2C[C@@H](OC(=O)c2cc(OC)c(OC)c(OC)c2)[C@@H]1OC` the inhibition was 11.6% (active).
Work on `NCCc1cnc[nH]1` yielded an inhibition of -5%.
With `O=C(O)c1cc2cc(F)ccc2[nH]1` the inhibition was 6.8% (active).
`O=C(c1ccc(OCCN2CCCCC2)cc1)c1c(-c2ccc(O)cc2)sc2cc(O)ccc12` was tested, and the inhibition was 20.1% (active).
In the case of `NC1CONC1=O` (centres undefined), the inhibition is reported as -3.5%.
With `NCCCCC(=O)O` the inhibition was -2.5%.
`Cc1ccc([N+](=O)[O-])cc1S(=O)(=O)N(C)C` was tested, and the inhibition was 9.9% (active).
With `N[C@@H](Cc1ccc(F)cc1)C(=O)O` the inhibition was 0.8% (active).
